Potency and outcome data for 13 compounds are collected here from PubChem BioAssay (Tox21).

Results filed as inconclusive are left out. Active and inactive are the calls of the source. Unless noted, the call rests on the fitted dose curve; in most records, active means well fitted curve in the direction sought with a large enough effect in the repeat runs; inconclusive means weak or mixed curves; inactive means no such curve, though single readings can be large; an effect the other way counts as inactive or inconclusive.

Experiment [1] in a line: qHTS assay for small molecules that induce genotoxicity in human embryonic kidney cells expressing luciferase-tagged ATAD5 (AID 651632). Further: nearly all actives have a fitted effect of over 15% in size. In short, it runs like this:
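Quantitative HTS in HEK293T expressing luciferase-tagged ATAD5, whose levels rise upon DNA damage. Exposure ran 16 hr at 37C and 5% CO2, with luminescence read 30 min after Amplite addition at room temperature.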
Background: qHTS replaces the single test concentration by a dilution series.

The nature of experiment [2]: qHTS assay for small molecule agonists of the p53 signaling pathway - cell viability (AID 651633; calls by dose curve; further: nearly all actives have a fitted effect of over 30% in size; further: potency means the concentration at half of the fitted maximal effect). In short, it runs like this: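 Viability counter-read: CellTiter-Glo luminescence (30 min, room temperature) in the same p53RE-bla plates. These plates had been exposed to compounds for 16 h at 37 C.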
The nature of experiment [3]: qHTS assay for small molecules that induce genotoxicity in human embryonic kidney cells expressing luciferase-tagged ATAD5 - cell viability (AID 651634; calls by dose curve; further: nearly all actives have a fitted effect of over 25% in size; further: potency means the concentration at half of the fitted maximal effect). The method, boiled down:
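After 15.5 hr incubation with compound at 37C, 5% CO2, HEK293T ATAD5-luciferase cells received CellTiter-Fluor reagent; fluorescence intensity was quantified following 30 min at 37C.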

The nature of experiment [4]: qHTS assay for small molecule disruptors of the mitochondrial membrane potential - cell viability (AID 720634; calls by dose curve; further: nearly all actives have a fitted effect of over 20% in size; further: potency means the concentration at half of the fitted maximal effect). In short, it runs like this:
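ATP-based luminescent viability readout (CellTiter-Glo, 30 min, room temperature) in HepG2 cells multiplexed with the m-MPI membrane potential dye; compound exposure lasted 1 hr at 37 C.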

The nature of experiment [5]: qHTS assay to test for compound auto fluorescence at 590 nm (red) in HepG2 cells (AID 720674). The method, boiled down:
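We screened compounds on adherent HepG2 cells, incubating them for an hour at 37 C in 5% CO2 before reading emission at 590 nm under 540 nm excitation; values reflect equivalence to Rose Bengal sodium fluorescence.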

Experiment [6] can be described thus: qHTS assay to test for compound auto fluorescence at 535 nm (green) in HepG2 cells (AID 720675).
A short description of experiment [7]: qHTS assay to test for compound auto fluorescence at 460 nm (blue) in HEK293 cells (AID 720678). In short, it runs like this: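 After cell attachment (4-5 hr, 37C), compounds were pinned onto HEK293 monolayers in 10% dialyzed FBS medium. The blue channel (405/460 nm) was read following overnight culture. Equivalency was calculated against triamterene.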
Experiment [8] can be described thus: qHTS assay to test for compound auto fluorescence at 590 nm (red) in HEK293 cells (AID 720679). In short, it runs like this:
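Plates of HEK293 cells (10% dialyzed FBS) are treated with 23 nL compound or DMSO vehicle after a 4-5 hr attachment period, incubated overnight at 37C, and read for red fluorescence at 540/590nm.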

Experiment [9] in a line: qHTS assay to test for compound auto fluorescence at 535 nm (green) in HEK293 cells (AID 720680).
The nature of experiment [10]: qHTS assay to test for compound auto fluorescence at 460 nm (blue) in HEK293 cell free culture (AID 720681). In short, it runs like this:
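Blue fluorescence (Ex 405/Em 460 nm, triamterene-equivalent) was read immediately after pin transfer of compound or DMSO into medium (DMEM, 10% FBS) without cells.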

A short description of experiment [11]: qHTS assay to test for compound auto fluorescence at 535 nm (green) in HEK293 cell free culture (AID 720682). The method, boiled down: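 Using fluorescein as calibrant, autofluorescence was quantified at 485/535 nm in cell-free DMEM containing 10% FBS after pintool addition of compound or vehicle.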
Experiment [12] can be described thus: qHTS assay to test for compound auto fluorescence at 590 nm (red) in HEK293 cell free culture (AID 720683). The method, boiled down: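 Red-channel autofluorescence of compounds in culture medium (DMEM, 10% FBS), no cells, measured at 540/590 nm. Rose Bengal sodium is the reference fluorophore for equivalence.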
Experiment [13] can be described thus: qHTS assay to test for compound auto fluorescence at 590 nm (red) in HepG2 cell free culture (AID 720684). In short, it runs like this: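 No cells present: MEM + 10% FBS only. Compound pinned in, red label read (540/590 nm). Activity = fluorescence equivalent to Rose Bengal sodium.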
Experiment [14] is described as follows: qHTS assay to test for compound auto fluorescence at 460 nm (blue) in HepG2 cell free culture (AID 720685). The method, boiled down: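 Cell-free plates of MEM plus 10% FBS received 23 nL compound or DMSO vehicle; blue-channel (405/460 nm) intensity scored against triamterene as reference fluorophore.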
Experiment [15] in a line: qHTS assay to test for compound auto fluorescence at 535 nm (green) in HepG2 cell free culture (AID 720686).
Experiment [16] in a line: qHTS assay to test for compound auto fluorescence at 460 nm (blue) in HepG2 cells (AID 720687). In short, it runs like this:
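Blue-channel autofluorescence (Ex/Em 405/460 nm, triamterene-equivalent) was measured after 1 hr compound exposure at 37 C, 5% CO2. Cells were HepG2, plated overnight at 37 C in MEM plus 10% FBS.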

A short description of experiment [17]: qHTS assay for small molecule disruptors of the mitochondrial membrane potential (AID 720635). Further: potency means the concentration at half of the fitted maximal effect. In short, it runs like this:
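Mitochondrial membrane potential tracked with Mito-MPS dye, red aggregates (ex 540/em 590 nm) against green monomers (ex 490/em 535 nm). Compound treatment 1 hr at 37C, dye 30 min in HepG2.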

Experiment [18] deals with Glucocorticoid receptor (Homo sapiens) (UniProt P04150). In words: qHTS assay to identify small molecule antagonists of the glucocorticoid receptor (GR) signaling pathway (AID 720692; active means well fitted inhibition curve with a large enough effect in the signal ratio in the repeat runs, not every such curve was filed as active; the % refers to the signal ratio; further: potency means the concentration at half of the fitted maximal effect). The method, boiled down:
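Quantitative HTS in antagonist format: HeLa cells expressing endogenous GR and a stably integrated GRE-bla reporter, stimulated with 5 nM dexamethasone (final) alongside test compounds for 18 h.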

The target is the same in experiment [19]. In words: qHTS assay to identify small molecule agonists of the glucocorticoid receptor (GR) signaling pathway (AID 720691; active means well fitted activation curve with a large enough effect in the signal ratio in the repeat runs, not every such curve was filed as active; the % refers to the signal ratio). As to conditions: GR-bla HeLa, beta-lactamase reporter ratio, 18 h; activation: at 62.4 µM (top of the series). In short, it runs like this: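 Cells: GR-bla HeLa, endogenous GR with stably integrated GRE-beta-lactamase reporter. Treatment 18 h, 37 C, compounds delivered in DMSO. Detection via LiveBLAzer B/G FRET substrate, 2 h RT, fluorescence intensity.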

Chain of Glucocorticoid receptor (Homo sapiens) (P04150 whole entry, looked up): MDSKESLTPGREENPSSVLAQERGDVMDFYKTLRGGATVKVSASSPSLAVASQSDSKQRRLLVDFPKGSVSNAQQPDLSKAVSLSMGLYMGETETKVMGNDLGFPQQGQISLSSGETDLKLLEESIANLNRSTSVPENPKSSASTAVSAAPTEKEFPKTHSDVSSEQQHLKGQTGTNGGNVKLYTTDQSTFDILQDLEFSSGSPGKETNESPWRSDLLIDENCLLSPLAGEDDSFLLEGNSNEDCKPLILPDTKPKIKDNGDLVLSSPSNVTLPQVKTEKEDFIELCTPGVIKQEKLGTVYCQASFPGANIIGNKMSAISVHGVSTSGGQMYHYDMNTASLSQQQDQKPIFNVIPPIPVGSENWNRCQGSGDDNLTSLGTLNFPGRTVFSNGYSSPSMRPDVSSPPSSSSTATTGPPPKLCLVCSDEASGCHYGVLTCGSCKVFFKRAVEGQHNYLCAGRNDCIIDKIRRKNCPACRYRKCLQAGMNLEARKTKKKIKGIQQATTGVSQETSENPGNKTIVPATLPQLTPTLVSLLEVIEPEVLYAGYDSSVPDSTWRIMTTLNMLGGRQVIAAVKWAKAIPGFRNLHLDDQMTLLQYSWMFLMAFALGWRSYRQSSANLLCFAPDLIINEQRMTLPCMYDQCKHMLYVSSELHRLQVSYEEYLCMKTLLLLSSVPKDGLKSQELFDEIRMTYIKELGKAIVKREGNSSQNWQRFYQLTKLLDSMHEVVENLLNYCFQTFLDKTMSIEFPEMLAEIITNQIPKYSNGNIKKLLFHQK

As to `c1ccc2occc2c1`, the Potency result in experiment [1], in experiment [2], in experiment [3], in [4], in experiment [6] and in experiment [7] was “inactive” throughout. Also, the Potency entry in experiment [10], in experiment [14], in experiment [15] and in [16] was “inactive” each time. Moreover, the outcome in [5], in experiment [8], in experiment [9], in experiment [11], in experiment [12] and in experiment [13] was inactive.

With `CCCCCCCCCCCCCCCCC(C(=O)O)C(O)(CC(=O)O)C(=O)O` (centres undefined), the Potency result in experiment [1], in experiment [3], in experiment [4], in experiment [6], in experiment [7] and in [10] was “inactive” in each case. Also, the Potency result in experiment [14], in experiment [15] and in experiment [16] was “inactive” in each case. Besides, in experiment [2], the Potency is 29.8 µM (active). In addition, the outcome in [5], in [8], in experiment [9], in experiment [11], in experiment [12] and in [13] was inactive.

Turning to `O=C(CCCCCCCCc1cccnc1)N1CCC(C=C(c2ccccc2)c2ccccc2)CC1`, the Potency result in experiment [1], in experiment [6], in experiment [7], in experiment [10], in [14] and in experiment [15] was “inactive” each time. Further, in [16], the Potency result was “inactive”. The Potency in [2] was 24.3 µM (active); in experiment [3], 61.1 µM (active); in experiment [4], 19.3 µM (active); in [17] it was 24.3 µM (active); in [18] it was 21.9 µM (active). For the same compound, the result in [5], in experiment [8], in experiment [9], in experiment [11] and in experiment [12] was inactive.

`COc1cc2c(cc1OC)[C@@H](Cc1cc(OC)c(OC)c(OC)c1)[N+](C)(CCCOC(=O)CC/C=C/CCC(=O)OCCC[N+]1(C)CCc3cc(OC)c(OC)cc3[C@H]1Cc1cc(OC)c(OC)c(OC)c1)CC2` (some centres undefined): the Potency result in experiment [1], in [2], in [3], in [4], in experiment [17] and in experiment [6] was “inactive” throughout. For the same compound, the Potency entry in experiment [7], in experiment [10], in experiment [14] and in [16] was “inactive” throughout. Moreover, the compound was classed as inactive in experiment [5], in experiment [8], in [9], in experiment [11], in [12] and in experiment [13].

On to `NC(N)=NCCCCN=C(N)N`, for which the Potency result in experiment [1], in experiment [2], in experiment [3], in experiment [4], in experiment [17] and in [7] was “inactive” each time. Further, the Potency entry in [10], in [14], in experiment [15], in experiment [16], in experiment [19] and in [18] was “inactive” throughout. Besides, the compound was called inactive in [5], in experiment [8], in [9], in experiment [11], in experiment [12] and in experiment [13].

On to `CCCCCCCCCCCCN1CCCC1=O`, for which the Potency result in [1], in [3], in [4], in experiment [6], in experiment [7] and in [10] was “inactive” each time. Moreover, the Potency entry in [14], in [15] and in [16] was “inactive” in each case. Besides, the figures for the Potency in [2] and in experiment [17] were 61.1 µM (active) and 68.6 µM (active), respectively. Moreover, the call in experiment [5], in experiment [8], in [9], in [11] and in experiment [12] was inactive.

On to `C[N+](C)(C)CCOP(=O)(O)OP(=O)([O-])OC[C@H]1O[C@@H](n2ccc(N)nc2=O)[C@H](O)[C@@H]1O`, for which the Potency entry in [1], in [2], in experiment [3], in experiment [4], in experiment [17] and in experiment [6] was “inactive” in each case. For the same compound, the Potency entry in experiment [7], in experiment [10], in experiment [14], in [15], in experiment [16] and in experiment [19] was “inactive” each time. Besides, the Potency result in [18] was “inactive”. Also, the result in [5], in experiment [8], in experiment [9], in experiment [11], in [12] and in experiment [13] was inactive.

Take `C[C@@H]1C(=O)NC2=Nc3cccc(Cl)c3CN21`: the Potency result in experiment [1], in experiment [2], in experiment [3], in experiment [4], in experiment [6] and in experiment [7] was “inactive” in each case. Also, the Potency entry in experiment [10], in [14], in [16] and in experiment [19] was “inactive” each time. Further, the compound was called inactive in experiment [5], in experiment [8], in experiment [9], in experiment [11] and in experiment [12].

In the case of `CC[C@H](C)C(=O)O[C@H]1CCC=C2C=C[C@H](C)[C@H](CC[C@@H]3C[C@@H](O)CC(=O)O3)[C@H]21`, the Potency entry in [1], in experiment [2], in experiment [3], in experiment [4], in [6] and in experiment [7] was “inactive” in each case. The Potency result in experiment [10], in experiment [14], in experiment [15] and in [16] was “inactive” each time. In addition, the call in experiment [5], in experiment [8], in [9], in experiment [11] and in experiment [12] was inactive.

For the compound `Nc1c(CC(=O)O)cccc1C(=O)c1ccccc1`, the Potency entry in [1], in [2], in experiment [3], in experiment [4], in experiment [17] and in [6] was “inactive” in each case. Moreover, the Potency entry in experiment [7], in experiment [10], in [14], in experiment [15], in experiment [16] and in experiment [19] was “inactive” each time. In experiment [18], the Potency entry was “inactive”. For the same compound, the call in experiment [5], in experiment [8], in experiment [9], in experiment [11], in experiment [12] and in experiment [13] was inactive.

Turning to `CN(C/C=C/c1ccccc1)Cc1cccc2ccccc12`, the Potency result in [1], in experiment [2], in [3], in [4], in experiment [17] and in experiment [6] was “inactive” each time. Also, the Potency result in experiment [7], in [10], in [14], in [15], in experiment [16] and in experiment [19] was “inactive” in each case. In addition, the Potency entry in [18] is “inactive”. For the same compound, the call in [5], in experiment [8], in experiment [9], in experiment [12] and in experiment [13] was inactive.

As to `CCC(NC(C)C)C(O)c1ccc(O)c(O)c1` (centres undefined), the Potency result in [1], in experiment [2], in experiment [3], in experiment [4], in experiment [17] and in experiment [6] was “inactive” each time. The Potency result in experiment [7], in experiment [10], in experiment [14], in [15] and in experiment [16] was “inactive” each time. Moreover, the outcome in [5], in experiment [8], in experiment [9], in experiment [12] and in [13] was inactive.

For the compound `CC(C)(C)c1ccc2c(S(=O)(=O)O)c(C(C)(C)C)ccc2c1`, the Potency entry in experiment [1], in experiment [2], in experiment [3], in experiment [4], in [6] and in [7] was “inactive” throughout. Moreover, the Potency entry in experiment [10], in [14], in experiment [15], in experiment [16], in experiment [19] and in experiment [18] was “inactive” throughout. For the same compound, the compound was classed as inactive in experiment [5], in experiment [8], in experiment [9], in experiment [11], in experiment [12] and in [13].
